From PubChem BioAssay AID1159580 (chemical genetic matrix, 2015)
Several values for one entry are separate records, joined by “and”; a condition that tells them apart may be missing. Identical values can stand only once. About 2,000 (36%) of roughly 5,500 compounds were called active. Inconclusive results (about 18%) are left out. Rule as the data show it: active = normalized growth mostly below about 0.91 (no sharp cut-off); inconclusive = no clear call, values can overlap the other calls; inactive = mostly above about 0.92. Some of the results follow.

Experiment: chemical genetic growth profiling, strain panel (AID 1159580);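 also: tested at 20 µM; growth read once vehicle control cultures reached saturation at 30 °C; 1 = growth at the plate median or of vehicle wells; lower values mean less growth of the strain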
Conditions: S. cerevisiae deletion strains, growth OD

Measured: normalized growth

Cc1ccccc1C(OCCN(C)C)c1ccccc1 (centres undefined)
inactive: locus YAL021C, strain ccr4, active compounds read low 0.977 | locus YAL026C, strain drs2, active compounds read low 1 | locus YAL030W, strain snc1, active compounds read low 1 | locus YAL040C, strain CLN3, active compounds read low 0.992 | locus YBL061C, strain skt5, active compounds read low 1 | locus YBR009C, strain hhf1, active compounds read low 0.996 | locus YBR021W, strain FUR4, active compounds read low 0.913 | locus YBR023C, strain chs3, active compounds read low 1.01 | locus YBR171W, strain sec66, active compounds read low 1.01 | locus YBR229C, strain ROT2, active compounds read low 1 | locus YBR231C, strain swc5, active compounds read low 1 | locus YBR279W, strain paf1, active compounds read low 0.993 | locus YCL011C, strain gbp2, active compounds read low 1.01 | locus YCL016C, strain dcc1, active compounds read low 1.01 | locus YCL029C, strain bik1, active compounds read low 1.01 | locus YCL061C, strain MRC1 (second series), active compounds read low 0.987 | locus YCL061C, strain MRC1, active compounds read low 1.01 | locus YCL069W, strain vba3, active compounds read low 1.01 | locus YCR088W, strain abp1, active compounds read low 1 | locus YDL005C, strain med2, active compounds read low 0.986 | locus YDL035C, strain GPR1, active compounds read low 1.01 | locus YDL040C, strain nat1, active compounds read low 1.01 | locus YDL074C, strain BRE1, active compounds read low 0.959 | locus YDL101C, strain DUN1, active compounds read low 1 | locus YDL134C, strain PPH21, active compounds read low 1.01 | locus YDL185W, strain tfp1, active compounds read low 1.02 | locus YDL192W, strain arf1, active compounds read low 1.01 | locus YDR001C, strain nth1, active compounds read low 1.01 | locus YDR069C, strain doa4, active compounds read low 0.994 | locus YDR101C, strain arx1, active compounds read low 1.01 | locus YDR137W, strain rgp1, active compounds read low 1.07 | locus YDR150W, strain NUM1, active compounds read low 0.994 | locus YDR159W, strain sac3, active compounds read low 1.01 | locus YDR162C, strain NBP2, active compounds read low 0.993 | locus YDR195W, strain ref2 0.996 | locus YDR297W, strain sur2, active compounds read low 1.01 | locus YDR318W, strain mcm21, active compounds read low 1.02 | locus YDR334W, strain swr1, active compounds read low 1.01 | locus YDR335W, strain msn5, active compounds read low 1 | locus YDR363W, strain ESC2, active compounds read low 0.998 | locus YDR388W, active compounds read low 1.01 | locus YDR392W, strain spt3, active compounds read low 0.966 | locus YDR502C, strain sam2, active compounds read low 1.01 | locus YEL003W, strain gim4, active compounds read low 0.981 | locus YEL037C, strain rad23, active compounds read low 0.999 | locus YEL061C, strain CIN8 (second series), active compounds read low 1.01 | locus YEL061C, strain CIN8, active compounds read low 1 | locus YER002W, strain NOP16, active compounds read low 1.01 | locus YER015W, strain faa2, active compounds read low 1 | locus YER016W, strain bim1, active compounds read low 0.998 | locus YER110C, active compounds read low 1.01 | locus YER111C, strain swi4, active compounds read low 1 | locus YER155C, strain BEM2 (second series), active compounds read low 1.01 | locus YER155C, strain BEM2, active compounds read low 1.01 | locus YER167W, strain BCK2, active compounds read low 1 | locus YFR010W, strain ubp6, active compounds read low 1 | locus YGL078C, strain dbp3, active compounds read low 1 | locus YGL086W, strain mad1, active compounds read low 0.994 | locus YGL167C, strain pmr1, active compounds read low 1.01 | locus YGL173C, strain kem1, active compounds read low 0.994 | locus YGL227W, strain vid30, active compounds read low 1.02 | locus YGL240W, strain doc1, active compounds read low 0.994 | locus YGL248W, strain PDE1, active compounds read low 1 | locus YGL253W, strain hxk2, active compounds read low 1.01 | locus YGR078C, strain PAC10, active compounds read low 1 | locus YGR135W, strain pre9, active compounds read low 1 | locus YGR252W, strain gcn5, active compounds read low 0.902 | locus YHR013C, strain ard1, active compounds read low 0.986 | locus YHR027C, strain rpn1, active compounds read low 0.997 | locus YHR030C, strain SLT2, active compounds read low 1 and 0.992 | locus YHR079C, strain IRE1 (second series), active compounds read low 1.02 | locus YHR079C, strain IRE1, active compounds read low 0.973 | locus YHR094C, strain hxt1, active compounds read low 1 | locus YHR129C, strain ARP1, active compounds read low 1.01 | locus YHR142W, strain chs7, active compounds read low 1.01 | locus YHR200W, strain rpn10, active compounds read low 1.01 | locus YIL066C, strain RNR3, active compounds read low 1.01 | locus YIL073C, strain SPO22, active compounds read low 1.05 | locus YIL125W, strain kgd1, active compounds read low 0.994 | locus YIR030C, strain dcg1, active compounds read low 1.02 | locus YJL092W, strain hpr5, active compounds read low 1.01 | locus YJL095W, strain BCK1 (second series), active compounds read low 1.01 | locus YJL095W, strain BCK1, active compounds read low 0.983 and 0.99 | locus YJL115W, strain asf1, active compounds read low 0.992 | locus YJL129C, strain trk1, active compounds read low 0.986 | locus YJL134W, strain LCB3, active compounds read low 1 | locus YJL154C, strain vps35, active compounds read low 1 | locus YJL164C, strain tpk1, active compounds read low 0.991 | locus YJL166W, strain qcr8, active compounds read low 1.01 | locus YJL168C, strain set2, active compounds read low 1.01 | locus YJL187C, strain SWE1 (second series), active compounds read low 1 | locus YJL187C, strain SWE1, active compounds read low 1.01 | locus YJR043C, strain POL32, active compounds read low 0.995 | locus YJR066W, strain TOR1, active compounds read low 0.952
